Peg3 promoter = inhibitors of Peg3 promoter; 360,000 tested, 1.7% active; HeLa PEG-Prom luciferase reporter, luminescence, overnight; inhibition, % at 20 µM; AID 588405;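 active = inhibition of at least 50% at 20 µM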
CF NFkB block = blocks PAF-induced NF-kB reporter in cystic fibrosis cells | KKLEB NF-kB-GFP reporter, GFP fluorescence overnight | inhibition, % at 5 µM | 360,000 tested, 0.86% active | AID 588850;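 active = at least 50% inhibition at 5 µM, scaled per plate between neutral and stimulator controls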;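 also: PAF is a Pseudomonas aeruginosa culture filtrate used as stimulus; plate controls were PAF-stimulated DMSO wells for no effect and unstimulated DMSO wells for full effect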
TWEAK Fn14 block = blocks TWEAK-Fn14 interaction in a reporter cell assay | 360,000 tested, 2% active | inhibition, % at 10 µM | TWEAK-stimulated Fn14 reporter cells, luciferase luminescence, 8 h; in the data active = inhibition above about 50%
HIF-2a inh = blocks HIF-2a reporter activity; AID 624352; inhibition, % at 18.8 µM; 360,000 tested, 0.72% active; 786-0 RCC cells HIF-2a reporter, luciferase luminescence, overnight;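 active = inhibition of the luminescence signal of 40% or more relative to plate controls, in a single-dose primary screen at 18.75 µM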
TROY signal inh = blocks TROY-dependent signaling in reporter cells; Q293 LMP1-TROYcd NF-kB luciferase reporter, 4 h; inhibition, % at 10 µM; 360,000 tested, 0.98% active;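 active = compounds whose plate-normalised and pattern-corrected inhibition of the luciferase reporter signal at the single screening dose is 50% or more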
KKLEB tox = CF airway cell cytotoxicity counter-screen; activity change (cytotoxicity), % at 5 µM; 360,000 tested, 0.36% active; KKLEB CF airway cells viability, ATPlite luminescence, overnight; hits give low values; cells stimulated with P. aeruginosa culture filtrate;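 active = corrected activity change at or below -50% at 5 µM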
Mdm2 MdmX conf = confirmation of inhibitors of human Mdm2/MdmX interaction, set 2 | shares compounds with HIF-2a inh | inhibition, % at 8 µM | AID 504601 | SaOS-2 split-luciferase Mdm2/MdmX complementation, luminescence | 740 tested, 99% active;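 active = mean inhibition of the luminescence signal across two replicates at or above 26 percent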
Target sequence (O15151 whole entry, looked up): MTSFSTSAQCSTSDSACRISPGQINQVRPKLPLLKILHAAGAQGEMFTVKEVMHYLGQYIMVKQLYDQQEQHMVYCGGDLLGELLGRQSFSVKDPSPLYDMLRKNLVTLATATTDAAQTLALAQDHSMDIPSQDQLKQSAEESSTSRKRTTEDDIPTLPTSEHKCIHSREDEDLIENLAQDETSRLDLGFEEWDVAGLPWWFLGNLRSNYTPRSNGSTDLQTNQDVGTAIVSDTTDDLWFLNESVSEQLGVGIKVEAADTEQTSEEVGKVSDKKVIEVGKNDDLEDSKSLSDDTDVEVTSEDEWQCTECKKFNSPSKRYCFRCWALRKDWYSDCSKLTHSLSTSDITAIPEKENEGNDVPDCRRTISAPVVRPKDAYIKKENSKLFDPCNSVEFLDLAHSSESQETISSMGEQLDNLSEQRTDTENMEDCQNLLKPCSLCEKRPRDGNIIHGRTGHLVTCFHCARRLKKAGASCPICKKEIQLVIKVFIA
Target sequence (Q00987 whole entry, looked up): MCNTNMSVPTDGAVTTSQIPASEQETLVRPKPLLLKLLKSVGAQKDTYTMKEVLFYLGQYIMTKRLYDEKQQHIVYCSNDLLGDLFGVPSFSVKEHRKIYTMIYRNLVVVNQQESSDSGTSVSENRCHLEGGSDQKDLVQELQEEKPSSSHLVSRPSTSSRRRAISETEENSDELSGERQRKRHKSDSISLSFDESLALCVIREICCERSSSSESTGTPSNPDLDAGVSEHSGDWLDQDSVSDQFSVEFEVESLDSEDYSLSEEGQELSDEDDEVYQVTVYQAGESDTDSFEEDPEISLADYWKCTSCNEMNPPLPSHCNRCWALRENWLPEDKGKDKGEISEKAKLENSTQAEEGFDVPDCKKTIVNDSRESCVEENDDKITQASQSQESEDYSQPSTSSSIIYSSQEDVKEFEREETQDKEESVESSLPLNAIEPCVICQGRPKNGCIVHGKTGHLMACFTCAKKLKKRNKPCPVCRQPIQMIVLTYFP
HIF-2a conf = confirmation of HIF-2a inhibitors; AID 651580; 1,800 tested, 56% active; inhibition, % at 18.8 µM; 786-0 RCC cells, HIF-2a luciferase reporter luminescence, overnight; shares compounds with HIF-2a inh;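 active = mean inhibition across four replicates of at least 40 percent at the single tested concentration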
HIF-1a counter = HIF-1a inhibition counter-screen for HIF-2a hits; 1,800 tested, 72% active; MiaPaCa-2 HIF-1a luciferase reporter, desferoxamine, overnight; inhibition, % at 18.8 µM; shares compounds with HIF-2a inh;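 active = mean inhibition of the reporter signal across four replicates at the single tested dose of 50% or more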
Active calls of the source: *; . = not tested or not shown. Most compounds without a hit are left out; they make up all but 3.9% or so of the library.

SMILES | Peg3 promoter | CF NFkB block | TWEAK Fn14 block | HIF-2a inh | TROY signal inh | KKLEB tox | HIF-2a conf | HIF-1a counter | others
CCc1nnc(NC(=O)c2nc(S(=O)(=O)Cc3cccc(C)c3)ncc2Cl)s1 | 108.6* | 89.7* | 97.0* | 84.6* | 46.2 | -89.7* | . | . | Mdm2 MdmX conf=102.7*
NC(=O)c1cc2ccncc2c2ccccc12 | -15.7 | 79.4* | -15.0 | 33.2 | 57.9* | -7.0 | . | . | Mdm2 MdmX conf=98.0*
COc1ccc(-c2cc3nc(-c4ccccc4)cc(N4CCCC(O)C4)n3n2)cc1 (stereo unspecified) | 46.2 | -6.5 | 38.3 | 42.7* | 11.9 | 2.9 | -10.9 | 90.3*
COc1cccc(CNc2nc3ccccc3n2CCN2CCCCC2)c1OC | 10.4 | 11.1 | -29.5 | -0.1 | 10.9 | -8.2 | . | .
CCOC(=O)CC(S(=O)(=O)c1ccccc1)S(=O)(=O)c1ccccc1 | 100.4* | 87.4* | 28.3 | 75.6* | -2.3 | -90.4* | 10.6 | 1.5
CC(=O)c1c(C)[nH]c(C(=O)OCC(=O)N2CCc3ccccc32)c1C | -98.7 | -15.6 | -23.5 | -145.5 | -63.9 | 4.0 | . | .
CCOC(=O)CCS(=O)(=O)c1nc(-c2ccccc2)cc(C(F)(F)F)n1 | 113.5* | 85.6* | 83.5* | 94.5* | 46.2 | -77.4* | . | . | Mdm2 MdmX conf=103.0*
CCc1nnc(NC(=O)CN2CCN(Cc3cccc(Cl)c3)CC2)s1 | 24.5 | -2.8 | 0.2 | 18.3 | 0.8 | -0.5 | . | .
COc1ccc(/C=C/C(=O)C23CC4CC(CC(C4)C2)C3)cc1CN1CCOCC1 | 48.4 | 13.4 | 26.4 | 43.7* | 8.4 | -5.6 | 2.5 | 42.1
Cc1ccccc1N1CCN(c2ncnc3scc(-c4cccs4)c23)CC1 | 32.0 | 17.2 | 36.4 | 16.5 | 36.9 | -6.9 | . | .
O=C(NC(CC1CCCCC1)C(=O)O)c1ccccc1 (stereo unspecified) | 9.9 | 6.0 | -6.4 | 13.5 | -8.7 | 3.2 | . | .
FC(F)Oc1ccc(NC(=S)NCc2ccccc2)cc1 | -20.1 | 2.2 | -15.7 | -33.8 | -4.3 | 2.7 | . | .
Oc1cccc(CN2CCOCC2)c1O | 10.0 | 8.4 | 18.8 | 19.0 | 0.7 | 3.4 | . | .
Cc1ccc(Nc2nc(N)nc(CCl)n2)c(C)c1 | 41.1 | 83.1* | 35.8 | -95.2 | -27.0 | -72.5* | . | . | Mdm2 MdmX conf=103.0*
CC(=O)c1c(C)oc2ccc(N(C(C)=O)S(=O)(=O)c3ccc(Cl)c([N+](=O)[O-])c3)cc12 | 104.3* | 42.3 | 42.4 | 69.1* | 87.9* | -9.4 | -1.2 | 107.0*
O=C(O)CCn1cc(/C=C/C(=O)c2ccc(Cl)cc2)c(-c2ccc(Br)cc2)n1 | 45.0 | -10.6 | 59.6* | 54.3* | 17.7 | -22.0 | 20.9 | 43.1
Cc1ccc(Cl)cc1NS(=O)(=O)c1ccccc1 | -1.2 | 9.7 | -3.1 | 4.0 | -10.7 | 6.3 | . | .
COc1cc2c(cc1[N+](=O)[O-])-c1ccc([N+](=O)[O-])cc1C2=NNC(N)=S | -20.9 | -310.6 | -101.5 | -14.4 | -36.2 | 0.3 | . | .
O=C(O)c1cccc(C(=O)Nc2cccc(NC(=O)C3CCCO3)c2)c1 (stereo unspecified) | 37.6 | -5.2 | 9.3 | 48.5* | 0.0 | 0.6 | 47.8* | -31.8
Cn1nnnc1Sc1ncnc2scc(-c3ccc(F)cc3)c12 | 96.8* | 60.3* | 57.1* | 77.6* | 28.6 | -45.0 | . | . | Mdm2 MdmX conf=103.0*
CCOC(=O)CS(=O)(=O)c1nc(-c2ccc(F)cc2)cc(C(F)(F)F)n1 | 100.2* | 85.0* | 57.5* | 93.4* | 51.3* | -43.9 | . | . | Mdm2 MdmX conf=99.5*
Cc1cc(C(=O)N2CCc3ccccc32)c2ccccc2n1 | 6.5 | -4.7 | -2.0 | 13.9 | 23.1 | 7.1 | . | .
Cc1ccc(C(O)c2ncc(-c3ccccc3C)[nH]2)cc1 (stereo unspecified) | -77.5 | 10.3 | -3.9 | -113.6 | -31.8 | -37.1 | . | .
CCN1CCN(Cc2ccc(NC(=O)c3cc(NC(=O)c4cnn(-c5ccccc5)c4N)cc(OC)c3)cc2C(F)(F)F)CC1 | -33.7 | 45.1 | -73.3 | -18.5 | -35.9 | -7.7 | . | .
O=C(NCc1cccc(C(F)(F)F)c1)c1ccc2sc([C@@H]3O[C@H](CO)[C@@H](O)[C@H]3O)nc2c1 | 6.1 | 9.5 | -3.2 | -10.9 | 8.3 | -7.5 | . | .
SMILES | Peg3 promoter | CF NFkB block | TWEAK Fn14 block | HIF-2a inh | TROY signal inh | KKLEB tox | HIF-2a conf | HIF-1a counter | others
CCCCn1c(=O)nc2n(-c3ccc(OC)cc3)c3ccccc3cc-2c1=O | -0.9 | 14.5 | -31.1 | 21.7 | -23.6 | -1.9 | . | .
CC(=O)c1sc(NC(=O)C2CC(=O)N(Cc3ccccc3)C2)nc1-c1ccccc1 (stereo unspecified) | 4.3 | -3.1 | 15.1 | 40.5* | -0.7 | -13.3 | 8.9 | 28.7
CC(/C=C1\SC(=O)N(CCCC(=O)O)C1=O)=C\c1ccccc1 | 80.3* | 17.0 | 104.2* | 91.1* | 87.0* | 4.9 | 98.8* | 101.0*
COc1ccc(NC(=O)/C(C#N)=C/c2c(C)nn(-c3ccc(F)cc3)c2Cl)cc1OC | 22.3 | 16.7 | 44.3 | 42.8* | 33.4 | -3.1 | 11.0 | 54.0*
COc1ccc(C)cc1Nc1n[n+](-c2ccccc2)c(-c2cc(OC)c(OC)cc2Br)s1 | -3.8 | 8.9 | -1.0 | 9.0 | 10.1 | 6.0 | . | .
CCCCNC(=O)C1(C)CCN1Cc1ccc(C(=O)OCC)cc1 (stereo unspecified) | 6.7 | -2.2 | -11.8 | 2.2 | -22.3 | -7.4 | . | .
CCOc1ccc(C(C)NC(=O)c2cccc(F)c2)cc1 (stereo unspecified) | 14.2 | -7.7 | 5.1 | 8.6 | 0.1 | -2.1 | . | .
O=C(O)c1cnn(-c2nc(-c3ccc(F)cc3)cs2)c1C(F)(F)F | -118.9 | 5.7 | -29.0 | -164.1 | -29.7 | -1.5 | . | .
Cc1nn(Cc2ccc(Cl)cc2Cl)c(C)c1NC(=O)CCl | 43.6 | 15.0 | 19.9 | 15.8 | -27.5 | -2.7 | . | . | Mdm2 MdmX conf=103.0*
COc1ccc(CN2[C@@H](CC(C)=O)c3ccc(/C=C/C(C)=O)cc3S2(=O)=O)cc1 | 105.8* | 22.5 | 23.3 | 42.8* | 10.4 | 9.0 | 6.2 | 48.2
O=C(NCC(=O)N(c1ccc(F)cc1)C(C(=O)NC1CCCCC1)c1cccnc1)c1ccco1 (stereo unspecified) | -8.0 | 3.5 | 37.3 | 7.6 | -1.0 | 13.9 | . | .
O=C(/C=C/c1ccc(F)cc1)N1CCN(S(=O)(=O)/C=C/c2ccccc2)CC1 | 17.4 | 4.4 | 8.4 | 5.4 | -0.9 | -26.6 | . | .
COc1cccc(N2CCN(C(=O)c3cc4cc(Cl)ccc4[nH]3)CC2)c1 | 17.7 | -6.2 | 2.3 | -14.3 | 17.2 | -3.6 | . | .
Cc1ccc(Sc2c([N+](=O)[O-])c(=O)n(C)c3ccccc23)cc1 | 44.6 | 2.1 | -101.9 | 51.5* | 67.8* | -2.2 | 5.9 | 86.7*
CCCCCc1ccc(OCCCC[n+]2ccc(C)cc2)c(CCCCC)c1 | 99.7* | 74.9* | 68.4* | 10.6 | 50.3* | -66.8* | . | . | Mdm2 MdmX conf=103.2*
CCNC(=O)NC(=O)C(C)OC(=O)CCCSc1nc2ccccc2s1 (stereo unspecified) | 13.7 | -22.7 | 59.3* | 68.4* | 39.3 | -2.9 | 86.2* | 68.4*

Screening data from PubChem.
